Reference: ChEMBL document CHEMBL4513216, “Probing the Open Global Health Chemical Diversity Library for Multistage-Active Starting Points for Next-Generation Antimalarials” (ACS Infect Dis, 2020)
The whole screen tested about 68,000 compounds, of which about 2,700 (4%) showed an effect of 50% or more. Shown is part of a subset that was picked to be rich in strong results.

These compounds were tested on Plasmodium berghei (assay: Screen against P. berghei liver stage (PbLuc), transformed with Luciferase, at 2uM). Settings: tested at 2 uM.
Format: functional, HepG2

| SMILES | INHIBITION [%] |
| --- | --- |
| Clc1cnccc1N1CCCOCC1 | -149.33 |
| CCc1nc(N)nc(N2CCCC3(CCN(C)CC3)CC2)c1C | -17.39 |
| CCOc1cccc(C(=O)N2CCN(c3nccc(OC)n3)CC2)c1 | 8.37 |
| CN1CCCC[C@@H]2[C@H]1[C@@H](c1ccccc1)CCN2C(=O)c1cccnc1 | 51.57 |
| CN1CCc2nc(N(C)C)nc(N3CCC(O)CC3)c2C1 | 21.24 |
| c1cn(Cc2nnc(C3CCN(C4CCOCC4)CC3)n2C2CC2)cn1 | 24.88 |
| CN(Cc1ccsc1)C(=O)Nc1ccc(S(C)(=O)=O)cc1 | -12.75 |
| CCN(Cc1ccncc1)CC1(O)CCN(C(=O)c2ccccc2C)C1 (configuration not stated) | 44.07 |
| CCC(=O)N1CCC2(CC1)CC(CC(N)=O)c1ccc(F)cc12 (configuration not stated) | -10.13 |
| CCN1CCN(C)C(=O)C12CCN(Cc1csc(C)n1)CC2 | -66.6 |
| Cn1cc(C(=O)N2CC[C@@H]3[C@@H]2CCN3Cc2ccncc2)cn1 | 70.31 |
| CC1=C[C@@H](CC#N)[C@H](C(C)C)C[C@H]1CC(=O)N1CCN(C)CC1 | 62.8 |
| CCc1nc(CC2CN(c3ncnc4sc(C)c(C)c34)CCO2)no1 (configuration not stated) | -7.81 |
| COCC(=O)N1CCC(C(=O)Nc2ccc(C(C)=O)cc2)CC1 | 10.64 |
| Cc1cnc(CNC(=O)[C@@]23CCO[C@@H]2CCN(c2ncccn2)C3)cn1 | 4.08 |
| COCCOc1ccc(NC(=O)N2CCOC(C(N)=O)C2)cc1F (configuration not stated) | 29.89 |
| CC(=O)N1CCN(Cc2nccs2)CC2(CC(=O)N(C)C2)C1 (configuration not stated) | 26.01 |
| Cc1cc(CCC(=O)N2CCOCC2)ccc1Br | 33.64 |
| Fc1cnc(N2CC3(CCN(Cc4ccsc4)C3)C2)nc1 | 34.48 |
| N#Cc1cccc(CN2Cc3nccn3CC(CN3CCCC3)C2)c1 (configuration not stated) | 32.04 |
| c1cnn(Cc2ccc(CN3CCC4(CCNCC4)C3)cc2)c1 | 56.79 |
| O=C1CCC2(CCC(NC3CCOC3)CC2)N1Cc1ccncc1 (configuration not stated) | 56.76 |
| Cc1cnn(CCNC(C)C(=O)Nc2ccc(Cl)cn2)c1 (configuration not stated) | 67.44 |
| COc1ccccc1S(=O)(=O)N1CCN(C)[C@@H]2CS(=O)(=O)C[C@@H]21 | 40.88 |
| c1ccc(-c2ncn(CCCN3CCOCC3)c2-c2ccncc2)cc1 | 64.9 |
| Cc1ncccc1CNC(CCO)C1CCCCC1 (configuration not stated) | -16.72 |

| SMILES | INHIBITION [%] |
| --- | --- |
| Cc1ccc(NC(=O)[C@H]2C[C@H](C(=O)O)CN(CC3CC3)C2)cn1 | 38.15 |
| CCS(=O)(=O)N1CCOC(CCCc2ccccc2)C1 (configuration not stated) | 1.94 |
| Cc1ccc(C)c(OC(C)C(=O)Nc2cccnc2)c1 (configuration not stated) | 1.42 |
| CNC(=O)CCc1cc(C)nc(C2CCN(c3ccccc3)CC2)c1 | -107.54 |
| O=C1CC2(CCSC2)C(=O)N1Cc1coc(-c2ccc(F)cc2)n1 (configuration not stated) | -12.34 |
| CCc1nc(C)c(C(=O)N(C)Cc2cnc3ccccn23)o1 | 52.81 |
| O=C(c1cnccn1)N1CCOCC2(CCN(C3CCOCC3)C2)C1 (configuration not stated) | 26.14 |
| CCc1ncc2c(n1)CN(Cc1nnc(CC)o1)CC2 | 9.18 |
| COc1cccc(-c2ccc3nc(C4CCN(C(C)=O)CC4)nn3c2)c1 | -3.4 |
| CCc1nc(C(=O)N2CCN(CC)CC2)nn1-c1ccccc1Cl | 13.24 |
| Cc1noc([C@]23COC[C@H]2CN(C(=O)Cc2ccsc2)C3)n1 | 15.36 |
| CC1CCN(C(=O)[C@@H]2C[C@@H]3CCN(Cc4nccs4)C[C@H]3O2)CC1 | 31.76 |
| Cc1nc(CO[C@@H]2CN(Cc3ccc(F)cc3)[C@@H]3COC[C@@H]32)cs1 | -17.76 |
| COC(=O)CCn1ccc(=O)c2cc(F)ccc21 | -17.26 |
| Cc1nc(C)n(CC2CCCCN2CCC(=O)Nc2cc(C)on2)n1 (configuration not stated) | -14.71 |
| NC(=O)C1CN(C(=O)Nc2ccccc2SC(F)(F)F)CCO1 (configuration not stated) | -20.93 |
| c1csc(C(CNCc2cccc3c2OCO3)N2CCOCC2)c1 (configuration not stated) | 42.62 |
| CCCc1nc(CN(CC)Cc2ccc(S(C)(=O)=O)cc2)no1 | -5.31 |
| CO[C@@H]1CCN(C(=O)Cc2ccc(F)cc2)[C@@H]1Cc1cccnc1 | -16.75 |
| CC(C)(C)c1cnc(CN2C(=O)CC3(CCSC3)C2=O)o1 (configuration not stated) | 53.99 |
| Cc1nc(C)n(CC2CN(c3ccc(C#N)cn3)CCO2)n1 (configuration not stated) | -16.42 |
| O=C(CC1CCCC1)NCCS(=O)(=O)N1CCN(c2ccccn2)CC1 | -40 |
| CC1CCN(C(=O)CN2CCC(c3n[nH]c(C4CC4)n3)CC2)CC1 | -35.26 |
| COCCc1noc(CN2CCCc3cccc(OC)c32)n1 | -61.35 |
| Cc1cc(C)c(CNC(=O)NCc2ccncc2)c(=O)[nH]1 | 26.76 |
| CCN1CCN(c2ccc(CNC(=O)c3ccccc3F)cn2)CC1 | 20.41 |
